Active and inactive are the calls of the source. The call rests on the fitted dose curve; in most records, active means well fitted curve in the direction sought with a large enough effect in the repeat runs; inconclusive means weak or mixed curves; inactive means flat fitted curve, though single readings scatter.
Experiment: qHTS assay to test for compound auto fluorescence at 460 nm (blue) in HepG2 cells (AID 720687)
Conditions: autofluorescence 405/460 nm, 1 h; series mostly up to 91.3 µM; fluorescence, % of fluorescent control: at the top concentration
Source text: U.S. Tox21 Program National Center for Advancing Translational Sciences [NCATS] NIH Chemical Genomics Center [NCGC] U.S. Environmental Protection Agency [EPA] National Institutes of Environmental Health Sciences [NIEHS] National Toxicology Program [NTP] U.S. Food and Drug Administration [FDA] Tox21 Assay Overview: Compound auto fluorescence often interferes with screening of the compound library against various biological targets and signaling pathways. Some of these compounds may have fluorophoric properties. Such properties may interfere with the assay outputs resulting in false positives and/or negatives. To decrease such complications and ensure the compound activities are relevant in terms of biological response, the Tox21 10K compound library was screened for auto fluorescence. From the fluorophores used as reporter signals in our screening assays, the auto fluorescence equivalencies of compounds against three fluorophores have been evaluated: Triamterene, Fluorescein and Rose Bengal sodium for blue, green and red fluorescence, respectively. The fluorescence intensities were measured using Excitation/Emission wavelengths at 405/460nm, 485/535nm and 540/590nm for blue, green and red labels, respectively. This assay includes the blue fluorescence data.
Tox21 Assay Protocol Summary: 2,000 HepG2 cells in 5 uL of culture medium (MEM containing 10% FBS) per well were dispensed into black wall/clear bottom 1536-well plates using a Multidrop Combi Dispenser (ThermoFisher Scientific, Waltham, MA). The assay plates were incubated overnight at 37 C to allow cell attachment to the well bottom, followed by the transfer of 23 nL compound or DMSO vehicle by a pintool work station (Kalypsys , San Diego, CA). After the assay plates were incubated for 1 hr at 37 C and 5% CO2, fluorescence intensities in the assay plates were measured by an Envision (PerkinElmer, Shelton, CT) plate reader using three labels for measuring blue, green and red fluorescence at […] 460, 535 and 590 nm respectively.
On the % scale 0 is the no-effect control and ±100 the full control effect.

For N#CCCCC(C#N)CCC#N (stereo not given), which “fluorescence, % of fluorescent control” value is on record?
Its value is -0.234% (inactive).

For O=C(O)COCC(=O)O, which “fluorescence, % of fluorescent control” value is on record?
Its value is -0.0146% (inactive).

For Nc1nc(Cl)nc2c1ncn2[C@H]1C[C@H](O)[C@@H](CO)O1, which outcome is on record?
The outcome was “inactive”.

Which “fluorescence, % of fluorescent control” value does the source give for C/C(=C\C(C)CC(C)CC(C)C)C1CC(=O)OC1=O (stereo not given) here?
Its value is 0.0129% (inactive).

With C=CCCC as the compound, how does the “fluorescence, % of fluorescent control” value read?
Its value is -0.0463% [at 95.7 µM] (inactive).

For CCCCCCCCCCCC(=O)OCC, which “fluorescence, % of fluorescent control” value is on record?
Its value is -0.0731% (inactive).

For NC(=O)c1ccccc1C(N)=O, which “fluorescence, % of fluorescent control” value is on record?
Its value is -0.0967% (inactive).

Which fluorescence, % of fluorescent control does the source give for CCCCCCCCCCCCCCCCCCCl here?
The fluorescence, % of fluorescent control was -0.0032% [at 3.72 µM] (inactive).

Which “fluorescence, % of fluorescent control” value does the source give for Cc1ccc(S(=O)(=O)NC(=O)NC2CCCC2)cc1 here?
Its value is -0.108% [at 46 µM] (inactive).

For CCc1c(C)[nH]c2c1C(=O)C(CN1CCOCC1)CC2 (stereo not given), which fluorescence, % of fluorescent control is on record?
Its fluorescence, % of fluorescent control is 0.0012% [at 18.6 µM] (inactive).

With CCCCCCCCCCCCN1CCOCC1 as the compound, how does the “fluorescence, % of fluorescent control” value read?
The value was -0.143% (inactive).

With O=Cc1ccc([N+](=O)[O-])cc1 as the compound, how does the “fluorescence, % of fluorescent control” value read?
The value was 0.296% (inactive).

With CC(C)CCCCCOC(=O)CS as the compound, how does the “fluorescence, % of fluorescent control” value read?
The value was 0.0064% (inactive).

For CC1(C)C(=O)NC(=O)N1CO, which “fluorescence, % of fluorescent control” value is on record?
The value was -0.0137% (inactive).

With COc1cc(C)c(Cc2cnc(N)nc2N)cc1OC as the compound, how does the “fluorescence, % of fluorescent control” value read?
The value was 0.0229% [at 46 µM] (inactive).

With C/C=C1\[C@H]2C=C(C)C[C@]1(N)c1ccc(=O)[nH]c1C2 as the compound, how does the “fluorescence, % of fluorescent control” value read?
Its value is 0.058% [at 46 µM] (inactive).

With COc1ccc(C(=O)Nc2ccccc2)cc1[N+](=O)[O-] as the compound, how does the “fluorescence, % of fluorescent control” value read?
The value was 0.916% (inactive).

Which “fluorescence, % of fluorescent control” value does the source give for O=C(OC1C[C@H]2CC[C@@H](C1)[N+]21CCCC1)C(O)(c1ccccc1)c1ccccc1 (stereo not given in full) here?
Its value is -0.0073% [at 46 µM] (inactive).

Which “fluorescence, % of fluorescent control” value does the source give for O=C1c2ccccc2C(=O)C1c1ccc2cc(S(=O)(=O)O)cc(S(=O)(=O)O)c2n1 here?
The value was 0.717% [at 95.7 µM] (inactive).

With CCCCCCCCNC as the compound, how does the “fluorescence, % of fluorescent control” value read?
The value was 0.0503% (inactive).

With CC1(COc2ccc(CC3SC(=O)NC3=O)cc2)CCCCC1 (stereo not given) as the compound, how does the “fluorescence, % of fluorescent control” value read?
Its value is -0.0628% [at 46 µM] (inactive).

Which “fluorescence, % of fluorescent control” value does the source give for O=C(O)c1c2ccccc2cc2ccccc12 here?
The value was 8.66% (inactive).

For CO[C@@H]1COCC[C@@H]1N[C@@H]1CC[C@@](C(=O)N2CCc3ncc(C(F)(F)F)cc3C2)(C(C)C)C1, which “fluorescence, % of fluorescent control” value is on record?
Its value is 0.0782% (inactive).

With CCCCCC1CCC(=O)O1 (stereo not given) as the compound, how does the “fluorescence, % of fluorescent control” value read?
The value was -0.0109% (inactive).

For COC(=O)c1cc(Cl)ccc1[N+](=O)[O-], which “fluorescence, % of fluorescent control” value is on record?
The value was 0.0107% (inactive).

Which fluorescence, % of fluorescent control does the source give for CC(COc1ccccc1)NC(C)C(O)c1ccc(O)cc1 (stereo not given) here?
Its fluorescence, % of fluorescent control is 0.0066% [at 18.6 µM] (inactive).

With CC1(C)CC(=O)CC(C)(C)N1 as the compound, how does the “fluorescence, % of fluorescent control” value read?
The value was 0.231% (inactive).

For CC(C)CC(C)(C)C, which “fluorescence, % of fluorescent control” value is on record?
The value was -0.117% [at 95.7 µM] (inactive).

With Cc1cc(C)n(CO)n1 as the compound, how does the “fluorescence, % of fluorescent control” value read?
The value was -0.104% (inactive).

For CC(=O)OCC(=O)[C@@]1(O)CC[C@H]2[C@@H]3CCC4=CC(=O)C=C[C@]4(C)[C@@]3(F)[C@@H](O)C[C@@]21C, which fluorescence, % of fluorescent control is on record?
Its fluorescence, % of fluorescent control is -0.158% [at 18.6 µM] (inactive).

With c1ccc(CN(Cc2ccccc2)Cc2ccccc2)cc1 as the compound, how does the “fluorescence, % of fluorescent control” value read?
Its value is -0.0302% (inactive).

Which “fluorescence, % of fluorescent control” value does the source give for Cc1ccc(NC=O)c(C)c1 here?
The value was -0.0075% (inactive).

With C[C@@H](O)[C@H]1C(=O)N2C(C(=O)O)=C(S[C@@H]3CN[C@H](CNS(N)(=O)=O)C3)[C@H](C)[C@H]12 as the compound, how does the “fluorescence, % of fluorescent control” value read?
Its value is 1.47% [at 46 µM] (inactive).

Which “fluorescence, % of fluorescent control” value does the source give for O=C(O)c1ccc2cc(O)ccc2c1 here?
The value was -0.0684% (inactive).

For CCCc1nc(C)c2c(=O)[nH]c(-c3cc(S(=O)(=O)N4CCN(CC)CC4)ccc3OCC)nn12, which “fluorescence, % of fluorescent control” value is on record?
The value was -0.24% [at 46 µM] (inactive).

Which “fluorescence, % of fluorescent control” value does the source give for O=[N+]([O-])c1ccc(Cl)cc1Cl here?
Its value is 0.0108% (inactive).

For C[Si](C)(C)O[Si](C)(C)O[Si](C)(C)C, which “fluorescence, % of fluorescent control” value is on record?
The value was -0.192% (inactive).

For CC(=O)S[C@H](C(=O)N[C@H]1Cc2ccccc2[C@H]2CCC[C@@H](C(=O)O)N2C1=O)C(C)C, which “fluorescence, % of fluorescent control” value is on record?
The value was 0.0382% (inactive).

Which “fluorescence, % of fluorescent control” value does the source give for O=C1CCCN1CCO here?
The value was 0.0356% (inactive).

For CC(C)(O)C(=O)O, which “fluorescence, % of fluorescent control” value is on record?
Its value is -0.124% (inactive).

Reference: PubChem BioAssay (Tox21)
